Reference: the supplement of paper PMC8728848
This excerpt belongs to a sample that is enriched for the strongest signals.

Experiments:
Experiment in all cases: glycan array binding signal (z-score within array); higher = stronger binding
Settings in all cases: glycan notation: IUPAC condensed, linker removed
[1] = molecular target: Fuc(a1-2)Gal(b1-3)[Fuc(a1-4)]GlcNAc(b1-2)Man(a1-3)[Fuc(a1-2)Gal(b1-3)[Fuc(a1-4)]GlcNAc(b1-2)Man(a1-6)]Man(b1-4)GlcNAc(b1-4)[Fuc(a1-6)]GlcNAc(b1-4)[Fuc(a1-6)]GlcNAc
How it was run: (§1)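 The binding signal is a Z-score computed within each array and averaged over linkers. Arrays of the same protein sequence at different concentrations or buffers were also averaged together. Data originate from 3228 arrays in the Consortium for Functional Glycomics database, kept only where the protein sequence was available.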

[2] = molecular target: Fuc(a1-2)Gal(b1-4)[Fuc(a1-3)]GlcNAc(b1-2)Man(a1-3)[Fuc(a1-2)Gal(b1-4)[Fuc(a1-3)]GlcNAc(b1-2)Man(a1-6)]Man(b1-4)GlcNAc(b1-4)[Fuc(a1-6)]GlcNAc
How it was run: as §1

[3] = molecular target: Fuc(a1-2)[Gal(a1-3)]Gal(b1-3)GlcNAc
How it was run: as §1

[4] = molecular target: Fuc(a1-2)[GalNAc(a1-3)]Gal(b1-4)GlcNAc
How it was run: as §1

[5] = molecular target: Fuc(a1-3)[Gal(b1-4)]GlcNAc(b1-2)Man(a1-3)[Fuc(a1-3)[Gal(b1-4)]GlcNAc(b1-2)Man(a1-6)]Man(b1-4)GlcNAc(b1-4)GlcNAc
How it was run: as §1

Gal(a1-3)Gal(b1-3)GlcNAc = molecular target: Gal(a1-3)Gal(b1-3)GlcNAc
How it was run: as §1

[6] = molecular target: Gal(a1-3)Gal(b1-4)GlcNAc(b1-2)Man
How it was run: as §1

Gal(a1-4)Gal(b1-4)GlcNAc = molecular target: Gal(a1-4)Gal(b1-4)GlcNAc
How it was run: as §1

Gal(a1-4)GlcNAc = molecular target: Gal(a1-4)GlcNAc
How it was run: as §1

Gal(b1-2)Gal = molecular target: Gal(b1-2)Gal
How it was run: as §1

Gal(b1-3)Gal = molecular target: Gal(b1-3)Gal
How it was run: as §1

Gal(b1-3)Gal(b1-4)GlcNAc = molecular target: Gal(b1-3)Gal(b1-4)GlcNAc
How it was run: as §1

[7] = molecular target: Gal(b1-3)GlcNAc(a1-6)Gal(b1-4)GlcNAc
How it was run: as §1

[8] = molecular target: Gal(b1-3)GlcNAc(b1-2)Man(a1-3)[Gal(b1-3)GlcNAc(b1-2)Man(a1-6)]Man(b1-4)GlcNAc(b1-4)[Fuc(a1-6)]GlcNAc
How it was run: as §1

[9] = molecular target: Gal(b1-3)GlcNAc(b1-6)Gal(b1-4)GlcNAc
How it was run: as §1

[10] = molecular target: Gal(b1-4)GlcNAc(b1-2)Man(a1-6)Man(b1-4)GlcNAc(b1-4)GlcNAc
How it was run: as §1

[11] = molecular target: Gal(b1-4)GlcNAc(b1-2)[Gal(b1-4)GlcNAc(b1-4)]Man(a1-3)[Gal(b1-4)GlcNAc(b1-2)Man(a1-6)]Man(b1-4)GlcNAc(b1-4)GlcNAc
How it was run: as §1

[12] = molecular target: Gal(b1-4)GlcNAc(b1-2)[Gal(b1-4)GlcNAc(b1-6)]Man(a1-6)[Gal(b1-4)GlcNAc(b1-2)Man(a1-3)]Man(b1-4)GlcNAc(b1-4)[Fuc(a1-6)]GlcNAc
How it was run: as §1

[13] = molecular target: Gal(b1-4)GlcNAc(b1-3)Gal(b1-3)GlcNAc
How it was run: as §1

[14] = molecular target: Gal(b1-4)GlcNAc(b1-3)Gal(b1-4)GlcNAc(b1-2)Man(a1-3)[Gal(b1-4)GlcNAc(b1-3)Gal(b1-4)GlcNAc(b1-2)Man(a1-6)]Man(b1-4)GlcNAc(b1-4)[Fuc(a1-6)]GlcNAc
How it was run: as §1

[15] = molecular target: Gal(b1-4)GlcNAc(b1-3)Gal(b1-4)GlcNAc(b1-3)Gal(b1-4)GlcNAc(b1-3)Gal(b1-4)GlcNAc(b1-2)Man(a1-3)[Gal(b1-4)GlcNAc(b1-3)Gal(b1-4)GlcNAc(b1-3)Gal(b1-4)GlcNAc(b1-3)Gal(b1-4)GlcNAc(b1-2)Man(a1-6)]Man(b1-4)GlcNAc(b1-4)[Fuc(a1-6)]GlcNAc
How it was run: as §1

[16] = molecular target: Gal(b1-4)GlcNAc(b1-3)Gal(b1-4)GlcNAc(b1-3)Gal(b1-4)GlcNAc(b1-3)Gal(b1-4)GlcNAc(b1-3)Gal(b1-4)GlcNAc(b1-2)Man(a1-3)[Gal(b1-4)GlcNAc(b1-3)Gal(b1-4)GlcNAc(b1-3)Gal(b1-4)GlcNAc(b1-3)Gal(b1-4)GlcNAc(b1-3)Gal(b1-4)GlcNAc(b1-2)Man(a1-6)]Man(b1-4)GlcNAc(b1-4)GlcNAc
How it was run: as §1

Gal3S(b1-3)GalNAc = molecular target: Gal3S(b1-3)GalNAc
How it was run: as §1

Gal3S(b1-4)Glc = molecular target: Gal3S(b1-4)Glc
How it was run: as §1

Gal3S(b1-4)Glc6S = molecular target: Gal3S(b1-4)Glc6S
How it was run: as §1

Gal3S6S(b1-4)GlcNAc = molecular target: Gal3S6S(b1-4)GlcNAc
How it was run: as §1

Glc(a1-4)Glc = molecular target: Glc(a1-4)Glc
How it was run: as §1

GlcNAc(b1-3)Fuc = molecular target: GlcNAc(b1-3)Fuc
How it was run: as §1

[17] = molecular target: GlcNAc(b1-4)Gal(b1-4)GlcNAc
How it was run: as §1

Kdn(a2-3)Gal(b1-4)Glc = molecular target: Kdn(a2-3)Gal(b1-4)Glc
How it was run: as §1

B1: FliD (Clostridium difficile) (protein)
chain: MSSISPVRVTGLSGNFDMEGIIEASMIRDKEKVNKAKQDQQIVKWKQEIYRDIIKESKNLYDKYLNGDSPNSITNKKAYSATRITSSDESIIVAKGSAGAEKINYQFAVSQMAEPAKVTIKLNSSDPIVQQFPPNASGASSLNIGGVNIPISEQDTTSTIVSKINSLCADNDIRASYSEMTGELIISRKQTGSSSDIDLKVIGNDSLAGQIASDNGITFTTDASGTKSAVVYGKNLEADVTDDQGRVTHISKEQNSFKIDNIDYNVNSKGSAKLVSVTDTEEATKNMKAFVDDYNALMDKVYGLVTTKKSKDYPPLTDEQKDDMTTEEIEKWEKKAKEGILRNDDELRAFVEDIQSMFFGDADTIIALRKLGISEHENYNKKGQISFNADTFSKALIDDSDKVYKALAGYSSNYDDKGMFEKLKKIVFEYSGSSASKLTKKAGMENSSSASQNVYSKQIAEQERNISRLVEKMNDKEKRLYAKYSALESLLNKYSSQMNYFSQAQGN
- glycan array binding signal (z-score) [1]: -0.156
- glycan array binding signal (z-score) [2]: -0.162
- glycan array binding signal (z-score) [3]: 1.88
- glycan array binding signal (z-score) [4]: -0.235
- glycan array binding signal (z-score) [5]: -0.161
- glycan array binding signal (z-score) (Gal(a1-3)Gal(b1-3)GlcNAc): 12.1
- glycan array binding signal (z-score) [6]: -0.211
- glycan array binding signal (z-score) (Gal(a1-4)Gal(b1-4)GlcNAc): -0.161
- glycan array binding signal (z-score) (Gal(a1-4)GlcNAc): 1.22
- glycan array binding signal (z-score) (Gal(b1-2)Gal): 1.49
- glycan array binding signal (z-score) (Gal(b1-3)Gal): -0.262
- glycan array binding signal (z-score) (Gal(b1-3)Gal(b1-4)GlcNAc): -0.236
- glycan array binding signal (z-score) [7]: -0.181
- glycan array binding signal (z-score) [8]: -0.117
- glycan array binding signal (z-score) [9]: 0.007
- glycan array binding signal (z-score) [10]: -0.233
- glycan array binding signal (z-score) [11]: -0.254
- glycan array binding signal (z-score) [12]: -0.222
- glycan array binding signal (z-score) [13]: -0.084
- glycan array binding signal (z-score) [14]: 1.44
- glycan array binding signal (z-score) [15]: 1.2
- glycan array binding signal (z-score) [16]: -0.072
- glycan array binding signal (z-score) (Gal3S(b1-3)GalNAc): 0.678
- glycan array binding signal (z-score) (Gal3S(b1-4)Glc): 3.41
- glycan array binding signal (z-score) (Gal3S(b1-4)Glc6S): 1.24
- glycan array binding signal (z-score) (Gal3S6S(b1-4)GlcNAc): -0.201
- glycan array binding signal (z-score) (Glc(a1-4)Glc): -0.054
- glycan array binding signal (z-score) (GlcNAc(b1-3)Fuc): -0.089
- glycan array binding signal (z-score) [17]: -0.232
- glycan array binding signal (z-score) (Kdn(a2-3)Gal(b1-4)Glc): -0.172
